Most compounds without a hit are left out; they make up all but 1.1% or so of the library.
A3G deaminase – APOBEC3G DNA deaminase inhibitors, primary screen, biochemical, fluorescence, single-stranded DNA substrate, uHTS; recombinant A3G, ssDNA deamination FAM/TAMRA fluorescence; inhibition, % at 20 µM; 330,000 compounds, 0.28% hits;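 active = inhibition of at least 40% at 20 µM, with no more than 30% in the related APOBEC3A deaminase screen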;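 note: plate controls were DMSO wells with A3G for no effect and wells lacking A3G enzyme for full effect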
Target sequence (Q9HC16 whole entry, looked up): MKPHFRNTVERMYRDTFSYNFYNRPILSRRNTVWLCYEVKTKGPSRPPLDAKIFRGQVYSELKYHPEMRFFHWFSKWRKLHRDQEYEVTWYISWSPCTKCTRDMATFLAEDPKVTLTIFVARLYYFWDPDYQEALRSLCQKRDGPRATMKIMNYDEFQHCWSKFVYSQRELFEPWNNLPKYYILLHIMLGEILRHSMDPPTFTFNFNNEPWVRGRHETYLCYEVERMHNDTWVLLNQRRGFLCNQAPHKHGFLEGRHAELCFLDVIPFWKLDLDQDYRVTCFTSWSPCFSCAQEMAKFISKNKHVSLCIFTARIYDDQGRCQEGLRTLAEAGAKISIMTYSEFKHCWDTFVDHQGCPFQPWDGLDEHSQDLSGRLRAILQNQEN
MIN6 prolif – inducers of MIN6 beta-cell proliferation, primary screen, ATP luminescence, uHTS; MIN6 cells proliferation, ATPlite luminescence, 48 h; cells starved in 0.2% serum; 100% = growth in 10% serum; proliferation, % at 10 µM; 330,000 compounds, 0.29% hits; AID 2380, 2010;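 active = compounds whose signal lies at least 3.5 SD above the mean of all wells on their plate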;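 note: 0% = DMSO-treated cells in low-serum medium and 100% = 10% serum control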
APOBEC3A inh – APOBEC3A ssDNA deaminase inhibitors, primary screen, selectivity assay for APOBEC3G inhibitor project, biochemical, FAM/TAMRA oligo cleavage fluorescence; inhibition, % at 20 µM; AID 493011, 2011; 330,000 compounds, 0.41% hits; recombinant A3A, FAM/TAMRA ssDNA deamination fluorescence; DNA dC->dU-editing enzyme APOBEC-3A (Homo sapiens), P31941;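 active = at least 40% inhibition at 20 µM here, with at most 30% in a related deaminase screen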;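 note: plate controls were A3A with DMSO for no effect and wells lacking A3A enzyme for full effect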
Target sequence (P31941 whole entry, looked up): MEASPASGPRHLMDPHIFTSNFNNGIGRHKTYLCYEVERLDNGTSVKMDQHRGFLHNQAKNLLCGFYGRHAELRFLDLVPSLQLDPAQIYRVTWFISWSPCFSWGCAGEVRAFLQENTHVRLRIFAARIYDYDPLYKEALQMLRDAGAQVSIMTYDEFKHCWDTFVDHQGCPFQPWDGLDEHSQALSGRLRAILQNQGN
Bfl-1 A1 inh – caspase 3/7 activation in MEF A1-2A-BIM cells, primary screen, A1 inhibitor project, cell-based, luminescence, HTS; Caspase-Glo 3/7 luminescence, 3 h; percent of clofoctol response, vehicle zero; caspase activation, % (concentration not given with the values); 330,000 compounds, 0.066% hits; AID 2462, 2010;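 active = over half of replicate activation scores above 10%, or exactly half above 10 with the replicate mean above 10; inconclusive = replicate mean below 10 yet half the replicates above 10; inactive = over half of replicates below 10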
A3A conf – APOBEC3A deaminase inhibitors, retest, confirmation, selectivity assay for APOBEC3G inhibitor project, biochemical, single concentration, fluorescence readout; recombinant A3A, ssDNA deaminase UDG fluorescence assay; 1,400 compounds, 63% hits; shares compounds with APOBEC3A inh; inhibition, % at 20 µM;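 active = inhibition reaching a set limit, 80% of the first screen's cutoff, at 20 µM in any replicate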;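 note: plate controls were DMSO wells with A3A for no effect and wells lacking A3A enzyme for full effect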
UDG A3A counter – E. coli UDG inhibitors, confirmation, counter-screen for APOBEC3A inhibitor project, biochemical, single concentration, fluorescence, FAM/TAMRA oligo. shares compounds with APOBEC3A inh. UDG counterscreen, FAM/TAMRA uracil oligo fluorescence. inhibition, % at 20 µM. 1,000 tested, under 10 active. AID 504714, 2011; call rule not given here
Starred values were filed as active, the others as inactive; ? = inconclusive; nt = no result shown.

SMILES	A3G deaminase	MIN6 prolif	APOBEC3A inh	Bfl-1 A1 inh	A3A conf	UDG A3A counter
COc1ccc(CN(CC(=O)NCCc2ccccc2)C(=O)CCC(=O)Nc2ccccn2)cc1	-4	-1	6	0	nt	nt
COc1ccc2nc(NC(=O)c3ccc(-c4cccc([N+](=O)[O-])c4)o3)sc2c1	14	-2	53*	0	32*	nt
O=C1ON=C(c2ccc(Cl)c([N+](=O)[O-])c2)/C1=C/c1cccc([N+](=O)[O-])c1O	23	-2	82*	-1	88*	-3
CCN1CCN(c2ccc(S(=O)(=O)N3CCCCC3)cc2NC(=O)COc2cc(C)ccc2Cl)CC1	15	-7	57*	0	73*	3
CCOC(=O)C1=C(C)Nc2sc(C(=O)c3ccc(F)cc3)c(N)c2C1c1ccc(C(=O)OC)cc1 (stereo not drawn)	-3	-4	76*	0	-10	-1
CC(C)c1ccc(NC(=S)NNC(=O)C2CC2)cc1	-3	-1	1	0	nt	nt
CCSc1nc2ccc(N3C(=O)C4C5C=CC(C5)C4C3=O)cc2s1 (stereo not drawn)	5	1	60*	0	20	nt
COc1cccc(C(=O)COc2ccc(NC(=O)c3ccccc3)cc2)c1	-2	-2	-4	nt	nt	nt
COc1ccc(N2CC(C(=O)Nc3nnc(SCC(=O)NC(C)(C)C)s3)CC2=O)cc1 (stereo not drawn)	12	0	48*	-1	8	nt
COc1ccc(CCN2C(=O)CC(Sc3ncccc3C(=O)O)C2=O)cc1OC (stereo not drawn)	-4	-3	98*	0	-5	2
O=C(CCl)c1ccc2[nH]c(=O)oc2c1	-4	-4	-3	1	nt	nt
O=[N+]([O-])c1ccc(CSC2=NCCS2)cc1	-7	-1	-9	0	nt	nt
COc1ccc(C(=O)OCC[N+]2(C)CCCCC2)cc1	12	0	64*	-1	78*	-3
CC(C(=O)N1CCOCC1)n1cc([N+](=O)[O-])cn1 (stereo not drawn)	-2	-2	6	0	nt	nt
CN(C(=O)/C=C/c1ccco1)c1ccccc1C(=O)O	10	-3	44*	0	22*	-2
Cc1ccc(NC(=O)c2ncn(CC(=O)NCc3ccc4c(c3)OCO4)n2)cc1C	-2	nt	3	nt	nt	nt
CCOc1cc(/C=C/c2cccc[n+]2C)ccc1OCC(=O)Nc1ccc(C)cc1	22	0	87*	1	74*	-2
O=C1CCCC(O)=C1Sc1ccccc1C(=O)O	6	-2	55*	0	57*	-6
O=C1N=C(N2CCOCC2)S/C1=C/c1cccs1	-1	-4	71*	1	-2	-3
CCCC[n+]1c(C)sc2cc(OC)ccc21	18	-5	65*	-1	66*	-2
COc1ccc(-n2ncc3c(=O)n(CC(C)=O)cnc32)cc1	-3	-1	43*	0	-3	-2
CCCCn1c(N)c(N(CCOC)C(=O)CCc2ccc(OC)cc2)c(=O)[nH]c1=O	-5	-2	-2	-3	nt	nt
COc1ccccc1OC(C)C(=O)Nc1ccc2c(c1)n(C)c(=O)n2C (stereo not drawn)	-3	-3	-3	0	nt	nt
Cc1ccccc1NC(=O)NNC(=O)CCc1ccccc1	0	0	41*	-2	-1	nt
Cc1ccc(S(=O)(=O)N(C)C)cc1NC(=O)C(C)OC(=O)C1CCCC1 (stereo not drawn)	-5	1	2	1	nt	nt
SMILES	A3G deaminase	MIN6 prolif	APOBEC3A inh	Bfl-1 A1 inh	A3A conf	UDG A3A counter
COc1cc(NC(=O)c2noc3c2CCC3)c(OC)cc1Cl	21	-1	49*	0	55*	1
CCOc1c(C=C(C#N)C#N)c2ccccc2n1CC	-1	2	42*	-1	-7	-4
COc1ccc(-n2c(-c3ccc(C)cc3)n[nH]c2=S)cc1	27	0	-4	1	nt	nt
COC(=O)c1cccc(N2C(=O)c3ccccc3S2(=O)=O)c1	19	-2	40*	0	1	nt
COc1cc(C)c(NC(=O)C2CCN(S(=O)(=O)c3cccs3)CC2)cc1OC	18	-3	57*	3	55*	0
CCOc1cc(N2CCOCC2)c(OCC)cc1NC(=O)CN1CCSC1=O	3	-4	5	1	nt	nt
COc1ccc(C(=O)N[C@H](C(=O)NCc2cccs2)C(C)C)cc1	-4	-3	40*	0	12	-1
O=C(Nc1ccccc1)c1ccc(CSc2ncccn2)cc1	19	-5	43*	-6	20	nt
Cc1cccc(NC(=O)/C(C#N)=C\c2cn(CC(=O)O)c3ccccc23)c1	26	-2	53*	0	17	nt
CCn1c(SCC(=O)N2CCCC2)nnc1-c1ccc(N)cc1	25	-2	44*	0	65*	3
Cc1cccc(NC(=O)C2C3C=CC(O3)C2C(=O)O)c1 (stereo not drawn)	8	-4	-7	1	nt	nt
CC(C)N1CC(O)=C(c2nc3ccccc3[nH]2)C1=N	-1	2	-1	0	nt	nt
Cc1ccc(OC(C)C(=O)Nc2ccc3c(c2)n(C)c(=O)n3C)c(C)c1 (stereo not drawn)	19	-2	84*	1	29	nt
O=C(CCS(=O)(=O)c1ccc(Br)cc1)NC1CCCCCC1	87	0	63	0	nt	nt
CCOC(=O)c1[nH]ncc1CN1CCC(Cc2cccc(OC)c2)(C(=O)OCC)CC1	0	-3	3	-1	nt	nt
CCOC(=O)/C(C#N)=C1/C=Nc2ccccc2N1	-7	0	-2	-3	nt	nt
O=C(O)c1ccc(N/N=C/C=C/c2ccc([N+](=O)[O-])o2)cc1	25	-1	48*	-1	41*	nt
Cc1ccc(N2CC(C(=O)Nc3cccc(C(=O)NC4CC4)c3)CC2=O)cc1 (stereo not drawn)	7	-1	41*	0	23	nt
O=C(Nc1nc2ccc([N+](=O)[O-])cc2s1)c1ccco1	6	-6	8	1	nt	nt
CCN(CC)c1ccc(NC(=O)c2ccccc2Br)cc1S(=O)(=O)Nc1ccccc1OC	34	-5	6	2	nt	nt
CC(C)CN(C(=O)COC(=O)c1cc2c(s1)CCC2)C1CCS(=O)(=O)C1 (stereo not drawn)	18	-1	45*	0	44*	nt
CCn1cc(C(=O)Nc2ncccc2O)c(=O)c2cc(F)c(N3CCN(C(=O)c4ccco4)CC3)cc21	-4	-4	-2	0	nt	nt
